Common to all, as to assay: DAPPL (digital affinity profiling via proximity ligation, sequencing); 10 mM Tris-HCl pH 7.5, 50 mM NaCl, 1 mM DTT, 4% glycerol, room temperature, 30 min; GST-TFs on glutathione beads, 16-mer random dsDNA library, 0.1% formaldehyde crosslink after washing; high values mean tight binding
Conditions in all cases: protein: recombinant; tags: N-terminal GST; dsDNA, one strand shown

One assay has as its target T1, FLI1 (Homo sapiens, UniProt Q01543 1-452).
T1 sequence: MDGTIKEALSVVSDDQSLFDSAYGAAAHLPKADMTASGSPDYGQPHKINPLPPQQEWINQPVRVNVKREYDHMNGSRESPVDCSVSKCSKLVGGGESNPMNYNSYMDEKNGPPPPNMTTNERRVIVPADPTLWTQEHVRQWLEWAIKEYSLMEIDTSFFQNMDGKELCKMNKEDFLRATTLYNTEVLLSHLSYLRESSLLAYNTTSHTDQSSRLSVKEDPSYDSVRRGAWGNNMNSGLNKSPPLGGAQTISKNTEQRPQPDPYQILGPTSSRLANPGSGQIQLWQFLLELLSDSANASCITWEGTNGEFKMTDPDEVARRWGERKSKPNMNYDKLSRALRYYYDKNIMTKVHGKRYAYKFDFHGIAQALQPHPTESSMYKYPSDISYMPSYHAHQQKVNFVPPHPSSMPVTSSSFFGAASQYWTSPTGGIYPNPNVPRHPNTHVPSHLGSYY
In a few lines:
(§1)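 Pools were built from human transcription factors expressed in yeast as GST fusions, captured on glutathione beads and DNA-barcoded, along with a tag-only sample. Incubation with 200 nmole of a 16-mer random double-stranded DNA library lasted 30 min at room temperature in Tris/NaCl/DTT/glycerol buffer, and was followed by washing, 0.1% formaldehyde crosslinking, proximity ligation, PCR amplification and Illumina NextSeq500 sequencing. Binding signal is the quotient of each hexamer's read frequency for a factor and its frequency for the tag-only sample.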

A further assay addresses T2, ELK1 (Homo sapiens, UniProt P19419 1-428).
T2 sequence: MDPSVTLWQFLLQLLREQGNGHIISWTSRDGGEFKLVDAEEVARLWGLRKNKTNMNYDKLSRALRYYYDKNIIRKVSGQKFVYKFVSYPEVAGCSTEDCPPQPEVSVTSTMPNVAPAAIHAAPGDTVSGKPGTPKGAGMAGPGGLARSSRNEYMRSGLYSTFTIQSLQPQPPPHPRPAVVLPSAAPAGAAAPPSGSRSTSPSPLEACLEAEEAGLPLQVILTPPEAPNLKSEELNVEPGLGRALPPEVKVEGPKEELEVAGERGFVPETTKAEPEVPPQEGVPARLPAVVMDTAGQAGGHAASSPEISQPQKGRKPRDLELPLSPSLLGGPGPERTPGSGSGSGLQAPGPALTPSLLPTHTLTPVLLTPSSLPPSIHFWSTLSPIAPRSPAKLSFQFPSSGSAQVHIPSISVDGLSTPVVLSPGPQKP
In a few lines:
as §1

A further assay concerns the target T3, GABPA (Homo sapiens, UniProt Q06546 1-454).
T3 sequence: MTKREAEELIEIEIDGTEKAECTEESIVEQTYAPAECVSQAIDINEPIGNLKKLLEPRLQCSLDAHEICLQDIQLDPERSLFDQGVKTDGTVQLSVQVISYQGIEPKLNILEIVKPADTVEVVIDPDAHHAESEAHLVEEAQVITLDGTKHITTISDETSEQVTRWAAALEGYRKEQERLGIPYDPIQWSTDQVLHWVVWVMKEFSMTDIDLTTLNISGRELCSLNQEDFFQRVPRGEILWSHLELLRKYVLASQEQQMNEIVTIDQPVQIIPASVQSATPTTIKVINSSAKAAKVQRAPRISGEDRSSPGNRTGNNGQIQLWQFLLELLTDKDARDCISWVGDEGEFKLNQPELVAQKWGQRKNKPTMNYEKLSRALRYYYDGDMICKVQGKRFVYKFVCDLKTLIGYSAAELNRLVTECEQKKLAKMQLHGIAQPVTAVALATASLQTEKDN
The gist of the method: as §1

A further assay has as its target T4, EHF (Homo sapiens, UniProt Q9NZC4 1-300).
T4 sequence: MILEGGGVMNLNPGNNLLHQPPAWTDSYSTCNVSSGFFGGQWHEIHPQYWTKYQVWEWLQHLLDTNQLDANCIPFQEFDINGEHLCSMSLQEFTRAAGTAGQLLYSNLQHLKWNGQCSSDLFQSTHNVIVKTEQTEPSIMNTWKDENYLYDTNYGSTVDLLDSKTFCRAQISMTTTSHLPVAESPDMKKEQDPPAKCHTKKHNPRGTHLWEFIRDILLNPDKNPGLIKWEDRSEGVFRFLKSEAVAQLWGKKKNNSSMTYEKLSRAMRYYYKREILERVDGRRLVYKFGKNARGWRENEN
In a few lines: as §1

Another assay has as its target SPI1 (Homo sapiens, UniProt P17947 1-270). In a few lines: as §1
A further assay addresses T5, ELK3 (Homo sapiens, UniProt P41970 1-407).
T5 sequence: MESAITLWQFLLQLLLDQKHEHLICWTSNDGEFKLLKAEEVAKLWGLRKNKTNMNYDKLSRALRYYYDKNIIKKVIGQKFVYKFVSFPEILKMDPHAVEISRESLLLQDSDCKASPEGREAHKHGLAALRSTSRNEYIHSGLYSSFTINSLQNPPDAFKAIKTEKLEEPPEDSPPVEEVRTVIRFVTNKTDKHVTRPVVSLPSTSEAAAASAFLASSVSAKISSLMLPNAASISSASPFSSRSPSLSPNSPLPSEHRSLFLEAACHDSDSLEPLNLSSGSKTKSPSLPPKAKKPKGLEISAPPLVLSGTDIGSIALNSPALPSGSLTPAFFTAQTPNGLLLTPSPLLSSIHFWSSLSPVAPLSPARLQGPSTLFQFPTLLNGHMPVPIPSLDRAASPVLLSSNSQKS
In a few lines:
as §1

Another assay addresses ETV5 (Homo sapiens, UniProt P41161 1-510). The gist of the method:
as §1

The target in the next assay is T6, SPIC (Homo sapiens, UniProt Q8N5J4 1-248).
T6 sequence: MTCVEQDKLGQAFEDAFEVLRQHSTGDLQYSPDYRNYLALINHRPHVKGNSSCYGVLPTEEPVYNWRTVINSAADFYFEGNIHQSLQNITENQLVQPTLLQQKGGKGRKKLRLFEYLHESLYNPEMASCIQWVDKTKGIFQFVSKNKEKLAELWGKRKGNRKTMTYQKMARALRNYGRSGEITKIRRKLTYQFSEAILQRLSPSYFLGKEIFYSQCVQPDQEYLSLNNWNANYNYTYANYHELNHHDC
The gist of the method: as §1

In another assay the target is T7, ERF (Homo sapiens, UniProt P50548 1-548).
T7 sequence: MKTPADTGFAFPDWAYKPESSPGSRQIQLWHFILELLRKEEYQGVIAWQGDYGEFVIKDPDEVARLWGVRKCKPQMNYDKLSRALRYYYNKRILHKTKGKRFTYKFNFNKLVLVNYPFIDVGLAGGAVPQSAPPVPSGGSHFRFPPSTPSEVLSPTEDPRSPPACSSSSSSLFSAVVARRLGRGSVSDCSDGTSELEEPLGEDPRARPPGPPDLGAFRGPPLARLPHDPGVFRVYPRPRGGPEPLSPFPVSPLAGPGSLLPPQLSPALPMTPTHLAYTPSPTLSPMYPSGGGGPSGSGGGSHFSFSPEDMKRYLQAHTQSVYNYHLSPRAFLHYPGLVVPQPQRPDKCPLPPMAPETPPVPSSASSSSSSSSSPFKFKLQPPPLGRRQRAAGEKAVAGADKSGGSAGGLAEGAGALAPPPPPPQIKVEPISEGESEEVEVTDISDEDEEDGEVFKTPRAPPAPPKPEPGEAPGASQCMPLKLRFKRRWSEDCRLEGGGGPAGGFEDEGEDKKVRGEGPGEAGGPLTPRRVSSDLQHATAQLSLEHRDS
In a few lines:
as §1

Another assay concerns the target T8, ETS2 (Homo sapiens, UniProt P15036 1-469).
T8 sequence: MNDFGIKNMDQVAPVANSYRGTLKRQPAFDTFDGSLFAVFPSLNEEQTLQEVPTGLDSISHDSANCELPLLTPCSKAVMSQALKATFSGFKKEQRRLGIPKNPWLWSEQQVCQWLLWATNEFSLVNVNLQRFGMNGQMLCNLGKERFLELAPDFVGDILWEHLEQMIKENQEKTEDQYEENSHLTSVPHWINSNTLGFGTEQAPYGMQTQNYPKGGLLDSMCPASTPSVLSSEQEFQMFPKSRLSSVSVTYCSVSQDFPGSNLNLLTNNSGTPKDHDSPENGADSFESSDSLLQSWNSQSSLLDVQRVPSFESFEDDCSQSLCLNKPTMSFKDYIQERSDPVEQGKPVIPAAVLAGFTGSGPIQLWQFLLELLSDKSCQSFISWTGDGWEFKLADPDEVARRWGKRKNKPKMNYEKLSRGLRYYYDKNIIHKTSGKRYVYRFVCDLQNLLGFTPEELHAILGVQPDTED
The gist of the method: as §1

ETV5, sequence (P41161 whole entry): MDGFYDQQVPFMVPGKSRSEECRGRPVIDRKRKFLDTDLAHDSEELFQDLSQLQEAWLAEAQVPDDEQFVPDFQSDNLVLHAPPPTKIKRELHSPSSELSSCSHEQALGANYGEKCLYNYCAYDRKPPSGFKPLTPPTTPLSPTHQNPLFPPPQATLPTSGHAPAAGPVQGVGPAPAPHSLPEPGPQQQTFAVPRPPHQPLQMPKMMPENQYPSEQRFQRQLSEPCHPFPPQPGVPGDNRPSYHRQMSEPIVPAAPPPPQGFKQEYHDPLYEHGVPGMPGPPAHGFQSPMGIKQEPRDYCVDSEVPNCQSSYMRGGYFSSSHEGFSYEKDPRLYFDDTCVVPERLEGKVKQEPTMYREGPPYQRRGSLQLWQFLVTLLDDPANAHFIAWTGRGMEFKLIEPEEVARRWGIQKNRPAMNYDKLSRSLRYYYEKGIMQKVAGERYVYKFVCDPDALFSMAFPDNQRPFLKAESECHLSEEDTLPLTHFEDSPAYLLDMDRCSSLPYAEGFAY

As to ATAGCG, the binding signal with FLI1 is 1.08 fold enrichment (6-mer frequency, TF over GST control); with ELK1, 1.03 fold enrichment (6-mer frequency, TF over GST control); in the assay with GABPA, 1.01 fold enrichment (6-mer frequency, TF over GST control); in the assay with EHF, 1.05 fold enrichment (6-mer frequency, TF over GST control); with SPI1 it was 1.07 fold enrichment (6-mer frequency, TF over GST control); with ELK3, 1.05 fold enrichment (6-mer frequency, TF over GST control). The binding signal in the assay with ETV5 is 1.04 fold enrichment (6-mer frequency, TF over GST control); with SPIC, 1.03 fold enrichment (6-mer frequency, TF over GST control); in the assay with ERF, 1.1 fold enrichment (6-mer frequency, TF over GST control); with ETS2, 1 fold enrichment (6-mer frequency, TF over GST control).

Source of the values: publication PMC7862700, “An all-to-all approach to the identification of sequence-specific readers for epigenetic DNA modifications on cytosine”.
